Measured values: PubChem BioAssay (NCI)
The panel holds about 83,000 compounds, 20% with a hit somewhere; the sample as a whole holds those more often.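 A percent growth of 40 corresponds to 60% growth inhibition; 0 means no net growth; -100 means all cells died. Active threshold: below 10.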 The source made the active and inactive calls.

Legend:
Assay in all cases: NCI-60 one-dose screen, 48 h (100 = growth as untreated, 0 = no growth, -100 = all killed)
NCI-H23 lung = details: 10 µM unless noted
NCI-H226 lung = details: 10 µM unless noted
NCI-H322M lung = details: 10 µM unless noted
HOP-62 NSCLC = details: 10 µM unless noted
NCI-H460 lung = details: 10 µM unless noted
HOP-92 NSCLC = details: 10 µM
NCI-H522 lung = details: 10 µM unless noted
A549/ATCC NSCLC = details: 10 µM unless noted
786-0 renal = details: 10 µM unless noted
COLO 205 colon = details: 10 µM unless noted
DU-145 prostate = details: 10 µM unless noted
K-562 leukemia = details: 10 µM unless noted
MALME-3M melanoma = details: 10 µM unless noted
MDA-MB-231 breast = details: 10 µM unless noted
SF-268 CNS = details: 10 µM unless noted
SF-295 CNS = details: 10 µM unless noted
SF-539 CNS = details: 10 µM unless noted
UACC-257 melanoma = details: 10 µM unless noted

Measured: growth

C=CCn1c(SCC(=O)Nc2ccc(C(=O)/C=C/c3ccc(Cl)cc3)cc2)nnc1-c1c[nH]c2ccccc12
inactive: NCI-H23 lung 77.8% | NCI-H226 lung 68% | NCI-H322M lung 88% | HOP-62 NSCLC 88.8% | NCI-H460 lung 95.1% | HOP-92 NSCLC 79.9% | NCI-H522 lung 73.4% | A549/ATCC NSCLC 64.8% | 786-0 renal 106% | COLO 205 colon 107% | DU-145 prostate 90.6% | K-562 leukemia 50.7% | MALME-3M melanoma 83% | MDA-MB-231 breast 81.5% | SF-268 CNS 64% | SF-295 CNS 46% | SF-539 CNS 75.8% | UACC-257 melanoma 99.6%

COc1c(N2CC3CCCNC3C2)c(F)cc2c(=O)c(C(=O)N/N=C/c3ccc4c(c3)OCO4)cn(C3CC3)c12 (centres undefined)
inactive: NCI-H23 lung 81.8% | NCI-H226 lung 86.5% | NCI-H322M lung 88.3% | HOP-62 NSCLC 101% | NCI-H460 lung 79.2% | HOP-92 NSCLC 67.4% | NCI-H522 lung 29.3% | A549/ATCC NSCLC 70.2% | 786-0 renal 50.3% | COLO 205 colon 85.5% | DU-145 prostate 68.9% | MALME-3M melanoma 90.3% | MDA-MB-231 breast 41.3% | SF-268 CNS 79.4% | SF-295 CNS 44.2% | UACC-257 melanoma 85.3%
active: K-562 leukemia 2.44% | SF-539 CNS -60.4%

Nc1ncc(-c2ccc3ncnc(Nc4cccc(Cl)c4F)c3c2)cn1
inactive: NCI-H23 lung 72.8% | NCI-H226 lung 66.6% | NCI-H322M lung 11% | HOP-62 NSCLC 47.5% | NCI-H460 lung 62.2% | HOP-92 NSCLC 31.3% | NCI-H522 lung 32.2% | A549/ATCC NSCLC 51.9% | 786-0 renal 43.5% | COLO 205 colon 86.4% | DU-145 prostate 48.9% | K-562 leukemia 80.5% | MALME-3M melanoma 49.3% | MDA-MB-231 breast 55.3% | SF-268 CNS 53.8% | SF-295 CNS 44.9% | SF-539 CNS 68.4% | UACC-257 melanoma 89.4%

NC(N)=Nc1ccc(Oc2cccc(NC(N)=Nc3ccc(I)cc3F)c2)cn1
inactive: NCI-H23 lung 52.2% | NCI-H226 lung 84.3% | NCI-H322M lung 53.1% | HOP-62 NSCLC 66.9% | NCI-H460 lung 40.6% | NCI-H522 lung 41.2% | A549/ATCC NSCLC 57.9% | 786-0 renal 80.8% | COLO 205 colon 39.7% | DU-145 prostate 88.3% | K-562 leukemia 46.1% | MALME-3M melanoma 75.5% | MDA-MB-231 breast 62.8% | SF-268 CNS 36.3% | SF-295 CNS 47.3% | SF-539 CNS 60.3% | UACC-257 melanoma 75.6%
active: HOP-92 NSCLC -3.49%

CCOC(=O)C(=O)/C(=C\c1ccc(Cl)cc1)C(=O)N1C(=S)NC(=O)C1CC(C)C (centres undefined)
inactive: NCI-H23 lung 96.5% | NCI-H226 lung 92% | NCI-H322M lung 95.3% | HOP-62 NSCLC 95.6% | NCI-H460 lung 102% | HOP-92 NSCLC 86.8% | NCI-H522 lung 91.7% | A549/ATCC NSCLC 104% | 786-0 renal 103% | COLO 205 colon 109% | DU-145 prostate 85.2% | K-562 leukemia 102% | MALME-3M melanoma 99.8% | MDA-MB-231 breast 90.8% | SF-268 CNS 100% | SF-295 CNS 99.9% | SF-539 CNS 103% | UACC-257 melanoma 105%

CS(=O)(=O)Nc1cc(-c2ccc3ncc(C#N)c(NCc4ccccc4O)c3c2)cnc1Cl
active: NCI-H23 lung -7.77% | HOP-62 NSCLC 3.57% | NCI-H460 lung 7.88% | HOP-92 NSCLC -10.8% | 786-0 renal 8.24% | COLO 205 colon 8.91% | MALME-3M melanoma -37.2% | MDA-MB-231 breast 6.73% | SF-268 CNS 6.44% | SF-295 CNS -14.4% | SF-539 CNS -14.5% | UACC-257 melanoma 6.3%
inactive: NCI-H226 lung 16.9% | NCI-H322M lung 16.1% | NCI-H522 lung 12.8% | A549/ATCC NSCLC 15.8% | DU-145 prostate 19.2% | K-562 leukemia 22.3%

O=C(NNc1nc2cc(F)c(F)cc2n2c(CN3CC4CNCC4C3)ccc12)c1cnccn1 (centres undefined)
active: NCI-H460 lung 1.73% | MALME-3M melanoma 7.02% | SF-295 CNS 5.87% | SF-539 CNS 8.64% | UACC-257 melanoma 7.77%
inactive: NCI-H23 lung 26.7% | NCI-H226 lung 16.8% | NCI-H322M lung 26.7% | HOP-62 NSCLC 10.8% | HOP-92 NSCLC 37.4% | NCI-H522 lung 11.2% | A549/ATCC NSCLC 16.9% | 786-0 renal 16.5% | COLO 205 colon 11.4% | DU-145 prostate 22.1% | K-562 leukemia 14.1% | MDA-MB-231 breast 39.6% | SF-268 CNS 15.8%

CS(=O)(=O)Nc1cc(-c2ccc3ncc(C#N)c(NCc4ccccc4F)c3c2)cnc1Cl
active: NCI-H23 lung 1.49% | HOP-62 NSCLC 0.205% | NCI-H460 lung 5.08% | HOP-92 NSCLC -10.9% | A549/ATCC NSCLC 7.89% | COLO 205 colon -24.7% | MALME-3M melanoma -35.6% | MDA-MB-231 breast 5.59% | SF-268 CNS 7.96% | SF-295 CNS -21.7% | SF-539 CNS -11.5% | UACC-257 melanoma 2.07%
inactive: NCI-H226 lung 14.6% | NCI-H322M lung 12.9% | NCI-H522 lung 14.1% | 786-0 renal 11.4% | DU-145 prostate 19% | K-562 leukemia 13.2%
